Measurements reported in PubChem BioAssay.
The source made the active and inactive calls.

Key:
[1] = test system: PRMT1 (protein arginine N-methyltransferase 1); test: small molecules binding arginine methyltransferase PRMT1 – biochemical, small-molecule microarray, 635 nm fluorescence, primary screen (AID 1088); details: higher = more signal;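 further: binding of Prmt1 protein to compounds spotted on small-molecule microarray slides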
[2] = growth effects on S. cerevisiae YJM789 – YJM789 clinical isolate, OD600, 24 h, basal, primary screen (AID 1089); details: higher = more signal, called active from +8 up or from −8 down;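 further: growth of clinical yeast isolate S. cerevisiae YJM 789 seeded 1000 cells per well; test concentration not given here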
[3] = S. pombe growth modifiers, basal conditions – strain 972, OD600, 24 h, no modulator, primary screen (AID 1090);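 further: basal condition with compound alone and no growth modifier present; test concentration not given here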; details: S. pombe 972 growth, higher = more signal, called active from +8 up or from −8 down
[4] = budding yeast growth modifiers under rapamycin – strain BY4716, OD600, 96 h, primary screen (AID 1091); further: test concentration not given here; details: S. cerevisiae BY4716 + rapamycin, higher = more signal, called active from +8 up or from −8 down
[5] = molecular target: Torsin-1A-interacting protein 2 (Homo sapiens) (UniProt Q8NFQ8); test: small molecules binding lysate-expressed LULL1 – cell lysate, human LULL1 lysate, 635/667 nm fluorescence, primary screen (AID 1092); details: small-molecule microarray, hLULL1 lysate binding, 635 nm fluorescence; higher = more signal;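 further: probe is lysate of COS7 cells overexpressing human LULL1; score merges per-feature 667 nm fluorescence with signal-to-noise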
[6] = optical density change of DRC41 E. coli – strain DRC41, OD650, 24 h, E. coli filamentation project, primary screen (AID 1093);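 further: MC1000 strain lacking acrAB efflux and sulA so SOS filamentation is blocked; test concentration not given here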; details: E. coli DRC41 growth, higher = more signal, called active from +8 up or from −8 down
[7] = probe aLefty2 binding to arrayed compounds – biochemical, biotinylated probe, 635/667 nm fluorescence, primary screen (AID 1094); details: small-molecule microarray, higher = more signal;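 further: score merges spot fluorescence near 667 nm with spot signal-to-noise ratio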
[8] = test system: Noggin (protein binding on small-molecule microarray); test: small molecules binding Noggin protein – biochemical, 635/667 nm fluorescence, primary screen (AID 1095); details: 635 nm fluorescence, higher = more signal;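 further: score merges 667 nm feature fluorescence with signal to noise over triplicate slides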
[9] = molecular target: Neurogenic locus notch homolog protein 3 (Homo sapiens) (UniProt Q9UM47); test: small molecules binding NOTCH3 protein – biochemical, 635/667 nm fluorescence, primary screen (AID 1096); details: small-molecule microarray, 635 nm fluorescence, higher = more signal
[10] = probe aEGFR binding to arrayed compounds – biochemical, biotinylated probe, 635/667 nm fluorescence, primary screen (AID 1097); details: small-molecule microarray, higher = more signal;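 further: probe is a biotinylated anti-EGFR antibody binding compounds printed on slides; score combines fluorescence near 667 nm and signal to noise of each spot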

Torsin-1A-interacting protein 2 (Homo sapiens), sequence (Q8NFQ8 whole entry, looked up): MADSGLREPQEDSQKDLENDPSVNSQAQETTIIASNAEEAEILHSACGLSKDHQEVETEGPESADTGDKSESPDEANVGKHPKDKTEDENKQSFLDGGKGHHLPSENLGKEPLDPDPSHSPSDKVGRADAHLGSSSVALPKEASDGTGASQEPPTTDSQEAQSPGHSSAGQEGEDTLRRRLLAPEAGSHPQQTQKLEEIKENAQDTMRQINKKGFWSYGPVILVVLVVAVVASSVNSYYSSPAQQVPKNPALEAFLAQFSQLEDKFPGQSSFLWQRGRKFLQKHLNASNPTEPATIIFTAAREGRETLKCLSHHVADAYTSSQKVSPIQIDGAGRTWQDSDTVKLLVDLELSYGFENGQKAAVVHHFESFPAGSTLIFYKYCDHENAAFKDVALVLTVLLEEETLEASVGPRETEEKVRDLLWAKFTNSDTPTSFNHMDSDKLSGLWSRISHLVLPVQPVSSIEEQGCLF
Neurogenic locus notch homolog protein 3 (Homo sapiens), sequence (Q9UM47 whole entry, looked up): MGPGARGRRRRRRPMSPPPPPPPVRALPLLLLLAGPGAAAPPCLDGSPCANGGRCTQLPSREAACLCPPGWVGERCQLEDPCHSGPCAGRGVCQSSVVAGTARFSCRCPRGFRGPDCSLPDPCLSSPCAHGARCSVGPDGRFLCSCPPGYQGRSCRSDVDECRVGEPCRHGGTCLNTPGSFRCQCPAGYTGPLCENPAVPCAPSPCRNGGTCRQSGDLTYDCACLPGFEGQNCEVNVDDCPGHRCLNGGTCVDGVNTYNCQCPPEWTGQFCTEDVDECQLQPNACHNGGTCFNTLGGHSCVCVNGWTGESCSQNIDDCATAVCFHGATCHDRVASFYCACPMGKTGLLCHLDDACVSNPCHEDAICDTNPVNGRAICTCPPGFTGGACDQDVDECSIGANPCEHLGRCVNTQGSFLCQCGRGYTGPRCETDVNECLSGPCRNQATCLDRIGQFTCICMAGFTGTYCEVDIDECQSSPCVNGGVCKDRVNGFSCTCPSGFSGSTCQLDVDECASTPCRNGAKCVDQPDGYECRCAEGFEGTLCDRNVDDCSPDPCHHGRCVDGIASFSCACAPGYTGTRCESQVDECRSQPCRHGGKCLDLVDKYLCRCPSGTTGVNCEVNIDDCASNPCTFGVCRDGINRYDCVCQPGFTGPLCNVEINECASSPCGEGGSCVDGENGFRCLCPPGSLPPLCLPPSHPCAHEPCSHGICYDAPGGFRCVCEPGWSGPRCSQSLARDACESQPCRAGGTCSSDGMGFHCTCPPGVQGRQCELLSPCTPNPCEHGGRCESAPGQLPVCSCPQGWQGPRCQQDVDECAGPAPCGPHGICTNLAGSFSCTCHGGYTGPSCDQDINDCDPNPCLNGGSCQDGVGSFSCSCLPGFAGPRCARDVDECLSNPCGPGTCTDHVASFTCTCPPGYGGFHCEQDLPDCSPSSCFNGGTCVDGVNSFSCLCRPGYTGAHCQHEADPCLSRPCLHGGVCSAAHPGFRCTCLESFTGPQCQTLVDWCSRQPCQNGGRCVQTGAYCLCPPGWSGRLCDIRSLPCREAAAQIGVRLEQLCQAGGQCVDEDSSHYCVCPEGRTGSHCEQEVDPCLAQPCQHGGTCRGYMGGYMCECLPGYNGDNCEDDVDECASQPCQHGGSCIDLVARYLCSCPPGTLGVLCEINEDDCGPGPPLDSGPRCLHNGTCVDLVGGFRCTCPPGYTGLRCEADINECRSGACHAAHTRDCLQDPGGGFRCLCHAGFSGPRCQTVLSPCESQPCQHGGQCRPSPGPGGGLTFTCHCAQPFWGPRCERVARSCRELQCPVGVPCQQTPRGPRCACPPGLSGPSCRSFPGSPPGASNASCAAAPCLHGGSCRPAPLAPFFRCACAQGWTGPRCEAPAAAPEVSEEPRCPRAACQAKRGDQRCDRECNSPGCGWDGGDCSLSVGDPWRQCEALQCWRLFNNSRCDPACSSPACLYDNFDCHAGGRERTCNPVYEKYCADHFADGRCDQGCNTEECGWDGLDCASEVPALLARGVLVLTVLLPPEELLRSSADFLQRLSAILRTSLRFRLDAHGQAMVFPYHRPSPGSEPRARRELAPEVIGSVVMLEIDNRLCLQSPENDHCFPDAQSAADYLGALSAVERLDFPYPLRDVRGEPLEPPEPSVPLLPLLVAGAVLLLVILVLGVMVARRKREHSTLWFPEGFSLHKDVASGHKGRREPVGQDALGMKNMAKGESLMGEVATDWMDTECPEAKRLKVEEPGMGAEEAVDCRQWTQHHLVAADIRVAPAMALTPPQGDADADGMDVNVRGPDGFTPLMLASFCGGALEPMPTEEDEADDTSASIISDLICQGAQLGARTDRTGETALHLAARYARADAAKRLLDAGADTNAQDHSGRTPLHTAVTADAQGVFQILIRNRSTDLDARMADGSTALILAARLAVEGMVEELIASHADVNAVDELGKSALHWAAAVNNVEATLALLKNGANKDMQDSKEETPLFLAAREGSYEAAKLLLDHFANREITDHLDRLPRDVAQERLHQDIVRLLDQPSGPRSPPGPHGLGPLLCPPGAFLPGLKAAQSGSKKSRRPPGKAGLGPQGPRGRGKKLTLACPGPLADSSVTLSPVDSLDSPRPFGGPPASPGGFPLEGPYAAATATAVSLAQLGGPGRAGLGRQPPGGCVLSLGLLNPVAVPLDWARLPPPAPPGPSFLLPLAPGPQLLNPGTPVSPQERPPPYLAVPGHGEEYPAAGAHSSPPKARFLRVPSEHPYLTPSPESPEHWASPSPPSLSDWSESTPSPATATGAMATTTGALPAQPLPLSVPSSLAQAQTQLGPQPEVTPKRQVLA

| Structure (SMILES) | composite z-score [1] | z-score [2] | z-score [3] | z-score [4] | composite z-score [5] | z-score [6] | composite z-score [7] | composite z-score [8] | composite z-score [9] | composite z-score [10] |
| --- | --- | --- | --- | --- | --- | --- | --- | --- | --- | --- |
| COc1ccc([Si](C)(C)[C@H]2[C@H](CCO)O[C@@]3(C(=O)N(Cc4cccc(N5CCCCC5=O)c4)c4ccccc43)[C@@H]2C)cc1 | 1.54 | 2.01 (inactive) | -1.99 (inactive) | 2.68 (inactive) | 1.56 | 0.525 (inactive) | -0.0732 | 0.296 | 0.896 | 0.214 |
| NC(=O)NCC#Cc1ccc2c(c1)[C@]1(C(=O)N2)[C@H](c2ccc(O)cc2)N2[C@H](c3ccccc3)[C@H](c3ccccc3)OC(=O)[C@H]2[C@@H]1C(=O)Nc1nc2ccccc2s1 | 1.39 | 4.88 (inactive) | 4.35 (inactive) | 8.57 (active) | 1.07 | 1.06 (inactive) | 0.122 | 1.05 | 0.362 | -0.0975 |
| CCOC(=O)C[C@H]1[C@H](OC(=O)c2ccc(-c3ccccc3)cc2)[C@@H](NC(=O)c2ccc3ccccc3n2)c2cc(OCCCO)ccc2N1C(=O)c1ccccc1 | 1.52 | 0.617 (inactive) | 0.33 (inactive) | 0.976 (inactive) | 2.11 | -0.81 (inactive) | -0.171 | 0.671 | 1.05 | 0.0026 |
| O=C(NC1CC1)[C@@H]1c2ccccc2C(=O)N(Cc2ccccc2)[C@H]1c1ccc(CO)cc1 | 0.449 | 0.763 (inactive) | 0.109 (inactive) | 0.0225 (inactive) | 2.63 | 0.958 (inactive) | -0.479 | -0.43 | -0.0341 | -0.366 |
| CC(C)N1C(=O)[C@@]2(c3ccc([N+](=O)[O-])cc3)CC(=O)N(C3CCCCC3)[C@@H]2c2ccc(CO)cc21 | 1.27 | -1.78 (inactive) | 0.353 (inactive) | -2.19 (inactive) | 0.198 | -1.43 (inactive) | -0.103 | 0.622 | -0.509 | -0.0565 |
| CC1CC/C=C\[C@H]2OC34C=CCN(C(C)C)C(=O)[C@H]3N(CCCCCO)C(=O)[C@@H]4C2C(=O)O1 (stereo not given in full) | -0.897 | -0.104 (inactive) | -0.931 (inactive) | -0.958 (inactive) | -0.573 | 0.827 (inactive) | -0.139 | -1.43 | -0.208 | -0.281 |
| O=C1OCCC=C[C@H]2OC34C=CCN(c5ccc(Cl)cc5)C(=O)[C@H]3N(CCCCCO)C(=O)[C@@H]4C12 (stereo not given in full) | 0.536 | -0.579 (inactive) | -1.99 (inactive) | -0.54 (inactive) | 2.68 | 1.71 (inactive) | 0.0636 | -0.261 | 0.0841 | -0.0671 |
| CCCCC(=C=CC[C@@H](O)c1ccc(OCCO)cc1)C[C@@H](O)COCc1ccccc1 | 0.989 | -1.24 (inactive) | -2.39 (inactive) | -1.07 (inactive) | 0.146 | 1.69 (inactive) | -0.166 | 1.14 | -0.198 | -0.18 |
| Cc1ccc(S[C@]2(C(=O)O)CC(=O)N(Cc3ccccc3Cl)[C@@H]2c2ccc(CO)cc2)cc1 | -0.164 | -0.0285 (inactive) | -1.31 (inactive) | 0.644 (inactive) | 2.95 | -0.0647 (inactive) | 0.0069 | -1.46 | -0.944 | -0.119 |
| O=C1NCC(=O)N2[C@@H]1C[C@@H](C(=O)O)[C@H]2c1ccc(O)cc1 | 1.56 | 0.442 (inactive) | -0.498 (inactive) | 0.318 (inactive) | 2.6 | 0.984 (inactive) | 0.0875 | 1.44 | 1.08 | -0.326 |
| C=C[C@H](COC(C)=O)NS(=O)(=O)c1ccc(Br)cc1 | -0.0232 | 0.0313 (inactive) | -1.4 (inactive) | -0.124 (inactive) | -0.0639 | 0.506 (inactive) | -0.0598 | 0.0055 | -0.564 | -0.227 |
| NC(=O)N1C(=O)C2C(C1=O)C1C=C(c3ccc(CO)cc3)C2C(C2CC2)N1Cc1sc2ccccc2c1Cl (stereo not given) | 1.54 | 2.22 (inactive) | -2.31 (inactive) | 0.266 (inactive) | 2.68 | 1.34 (inactive) | 0.0139 | 0.695 | 1.06 | -0.0271 |
| [N-]=[N+]=Nc1ccccc1[C@@H]1OC(c2ccc(OCCCO)cc2)=N[C@]1(CCS(=O)(=O)c1ccccc1)C(=O)NCCN1CCOCC1 | 1.55 | -0.564 (inactive) | -0.727 (inactive) | 0.519 (inactive) | 3.15 | 0.0992 (inactive) | 0.383 | 0.038 | 0.808 | 0.354 |
| C=CCNC(=O)[C@@H]1[C@H]2C(=O)O[C@H](c3ccccc3)[C@H](c3ccccc3)N2[C@H](c2ccccc2OCCO)[C@@]12C(=O)N(C(=O)OCCOC)c1ccc(C#CC3=CCCCC3)cc12 | 1.54 | 0.363 (inactive) | -0.0834 (inactive) | 3.14 (inactive) | 2.31 | 0.906 (inactive) | -0.205 | 1.34 | 1.15 | -0.0435 |
